Values joined by “and” are separate entries in the source; they are usually repeats but may differ in a detail not shown here. Equal values may be shown once. Records with an inconclusive call do not appear. Active and inactive are the calls of the source. Unless noted, calls come from the whole dose curve; as a rule, active = well fitted curve in the direction sought with a large enough effect in the repeat runs; inconclusive = weak or mixed curves; inactive = no such curve, though single readings can be large; an effect the other way counts as inactive or inconclusive.
What was measured:
[1] = qHTS assay to identify small molecule agonists of the RXR signaling pathway - cell viability counter screen (AID 1159529); note: series mostly up to about 77 µM; nearly all actives have a fitted effect of over 50% in size
Procedure, shortened: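 Cell viability is measured by CellTiter-Glo luminescence, 30 min at room temperature, in wells already read for beta-lactamase. Engineered HEK 293T cells (RXR-alpha-UAS-bla) are dosed 16 hr at 37 C. Tetraoctyl ammonium bromide serves as positive control.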

[2] = qHTS assay to identify small molecule antagonists of the retinoid acid receptor (RAR) signaling pathway - cell viability counter screen (AID 1159551); note: nearly all actives have a fitted effect of over 35% in size
Procedure, shortened: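 Retinol-stimulated (1 uM final) C3RL4 cells, compound 6 h, 37 C; readout CellTiter-Glo luminescence (ATP) after 30 min RT incubation.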

[3] = qHTS assay to identify small molecule antagonists of the retinoic acid receptor (RAR) signaling pathway (AID 1159552; note: nearly all actives have a fitted effect of over 50% in size)
Procedure, shortened: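 Quantitative HTS in C3RL4 RARE-luciferase reporter cells. Compounds were added with 1 uM (final) retinol; luminescence was read after 6 hr.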

[4] = qHTS assay to identify small molecule agonists of the retinoic acid receptor (RAR) signaling pathway (AID 1159553)
Procedure, shortened: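 Reporter readout comes from luciferase under RARE control in C3RL4 cells; compound exposure lasts 6 hr at 37 C in 5% CO2, and luminescence is recorded following a 30 min room-temperature incubation with reagent.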

[5] = molecular target: Luciferin 4-monooxygenase (Photinus pyralis) (UniProt P08659); test: qHTS assay to identify small molecule inhibitors of firefly luciferase (AID 1224835); note: nearly all actives have a fitted effect of over 25% in size; note: potency is the fitted concentration of half-maximal effect
Procedure, shortened: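 Biochemical qHTS: compounds run as interplate titrations against purified firefly enzyme, with D-luciferin and ATP each at its KM concentration. Light output recorded by CCD imaging.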

[6] = qHTS assay to identify small molecule agonists of the constitutive androstane receptor (CAR) signaling pathway - cell viability counter screen (AID 1224836); note: series mostly up to about 92 µM; nearly all actives have a fitted effect of over 45% in size
Procedure, shortened: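 Counter screen multiplexed with the CAR reporter readout: HepG2 cells co-transfected with hCAR and the CYP2B6-2.2kb construct receive a 15-concentration compound series and 0.75 uM PK11195 (final), then CellTiter-Fluor fluorescence is read after 23 h.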

[7] = qHTS assay to identify small molecule antagonists of the constitutive androstane receptor (CAR) signaling pathway - cell viability counter screen (AID 1224837); note: series mostly up to about 92 µM; nearly all actives have a fitted effect of over 45% in size
Procedure, shortened: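 Counter screen run in HepG2-CYP2B6-hCAR cells: 4 hr settle, compound titration (15 concentrations) with 50 nM CITCO, 23 hr at 37 C/5% CO2, CellTiter-Fluor fluorescence.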

[8] = molecular target: Nuclear receptor subfamily 1 group I member 3 (Homo sapiens) (UniProt Q14994); test: qHTS assay to identify small molecule antagonists of the constitutive androstane receptor (CAR) signaling pathway (AID 1224838);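 note: HepG2 cells stably expressing hCAR with CYP2B6 luciferase reporter stimulated by CITCO; nearly all actives have a fitted effect of over 40% in size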
Procedure, shortened: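 Cell line: HepG2 double-stable for hCAR and CYP2B6-2.2kb reporter. Agonist: CITCO, 50 nM final. Compounds: 15 concentrations, 24 h, 37 C. Detection: ONE-Glo luminescence.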

[9] = molecular target: Nuclear receptor subfamily 1 group I member 3 (Homo sapiens) (UniProt Q14994); test: qHTS assay to identify small molecule agonists of the constitutive androstane receptor (CAR) signaling pathway (AID 1224839); note: nearly all actives have a fitted effect of over 15% in size; note: potency is the fitted concentration of half-maximal effect
Procedure, shortened: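 A 15-concentration quantitative screen uses HepG2 cells co-transfected stably with human CAR and CYP2B6-2.2kb reporter. Treatment lasts 24 h with 0.75 uM PK11195 final present; ONE-Glo luminescence is the signal.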

[10] = qHTS assay to identify small molecule antagonists of the estrogen related receptor signaling pathway with the pleiotropic PPARgamma coactivator (PGC) from Tox21 10K library - cell viability counter screen (AID 1224840; active = well fitted cell-killing curve with a large enough effect in the repeat runs, not every such curve was filed as active; note: nearly all actives have a fitted effect of over 40% in size)
Procedure, shortened: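 Following seeding of 2,000 PGC/ERR cells/well and 6 hours' incubation, test compounds were delivered in DMSO. The plates then sat 17.5 hours at 37 C before a fluorogenic live-cell protease reagent (CellTiter-Fluor) was read after 30 min.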

[11] = qHTS assay to identify small molecule antagonists of the estrogen related receptor signaling pathway with the pleiotropic PPARgamma coactivator (PGC) from Tox21 10K library (AID 1224841; call rule not given here; note: series mostly up to about 92 µM; actives are mostly falling curves and most rising ones were filed inactive; nearly all actives have a fitted effect of over 50% in size)
Procedure, shortened: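 qHTS antagonist format: PGC/ERR cells, 2k/well, compound in DMSO by pin transfer after 6 h attachment, 18 h treatment at 37 C, One-Glo luminescence read at 30 min.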

[12] = qHTS assay to identify small molecule agonists of the estrogen related receptor signaling pathway with the pleiotropic PPARgamma coactivator (PGC) from Tox21 10K library (AID 1224842); note: nearly all actives have a fitted effect of over 15% in size
Procedure, shortened: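 PGC/ERR reporter cell line, 2,000 cells per well, incubated 6 h at 37 C before 23 nL compound in DMSO was added. After 18 h at 37 C, One-Glo luminescence read following 30 min at room temperature.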

[13] = molecular target: Thyrotropin receptor (Homo sapiens) (UniProt P16473); test: qHTS assay to identify small molecule agonists of the thyroid stimulating hormone receptor (TSHR) signaling pathway (AID 1224843; calls by dose curve; note: nearly all actives have a fitted effect of over 45% in size)
Procedure, shortened: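 TSHR-HEK293 cells in agonist mode, 30 min room-temperature step, then cAMP measured by competitive HTRF (cAMP-d2 with anti-cAMP cryptate) after 1 h at room temperature. Tested at 15 concentrations in triplicate.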

[14] = qHTS assay to identify small molecule antagonists of the estrogen related receptor (ERR) signaling pathway from Tox21 library - cell viability counter screen (AID 1224834); note: nearly all actives have a fitted effect of over 30% in size
Procedure, shortened: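 After 17.5 h of compound exposure at 37 C, ERR cells are incubated with CellTiter-Fluor for 30 min and fluorescence intensity serves as the viability measure.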

[15] = qHTS assay to identify small molecule antagonists of the estrogen related receptor (ERR) signaling pathway - cell viability counter screen (AID 1224818); note: series mostly up to about 46 µM
Procedure, shortened: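 After a 6 h pre-incubation, ERR cells were dosed by pin tool with compounds, positive/negative controls or DMSO alone. Following 17.5 h at 37 C and 30 min with CellTiter-Fluor, fluorescence was recorded.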

[16] = qHTS assay to identify small molecule antagonists of the estrogen related receptor signaling pathway with the pleiotropic PPARgamma coactivator (PGC) cell viability counter screen (AID 1224822; note: series mostly up to about 46 µM)
Procedure, shortened: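 PGC/ERR cells were plated at 2,000 per well and allowed 6 h to settle before compound addition. Following 17.5 h at 37 C, CellTiter-Fluor reagent was added and fluorescence was read 30 min later.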

Measured: Potency

Nuclear receptor subfamily 1 group I member 3 (Homo sapiens), sequence (Q14994 whole entry, looked up): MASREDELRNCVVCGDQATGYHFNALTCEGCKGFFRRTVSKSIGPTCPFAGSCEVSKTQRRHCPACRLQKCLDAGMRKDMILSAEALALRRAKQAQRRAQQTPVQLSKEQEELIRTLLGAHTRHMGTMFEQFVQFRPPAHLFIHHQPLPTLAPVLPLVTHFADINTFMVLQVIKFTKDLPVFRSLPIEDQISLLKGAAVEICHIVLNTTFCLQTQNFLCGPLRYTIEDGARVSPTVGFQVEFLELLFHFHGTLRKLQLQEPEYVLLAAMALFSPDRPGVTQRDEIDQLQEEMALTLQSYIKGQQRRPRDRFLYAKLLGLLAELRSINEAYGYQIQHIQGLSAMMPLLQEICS
Thyrotropin receptor (Homo sapiens), sequence (P16473 whole entry, looked up): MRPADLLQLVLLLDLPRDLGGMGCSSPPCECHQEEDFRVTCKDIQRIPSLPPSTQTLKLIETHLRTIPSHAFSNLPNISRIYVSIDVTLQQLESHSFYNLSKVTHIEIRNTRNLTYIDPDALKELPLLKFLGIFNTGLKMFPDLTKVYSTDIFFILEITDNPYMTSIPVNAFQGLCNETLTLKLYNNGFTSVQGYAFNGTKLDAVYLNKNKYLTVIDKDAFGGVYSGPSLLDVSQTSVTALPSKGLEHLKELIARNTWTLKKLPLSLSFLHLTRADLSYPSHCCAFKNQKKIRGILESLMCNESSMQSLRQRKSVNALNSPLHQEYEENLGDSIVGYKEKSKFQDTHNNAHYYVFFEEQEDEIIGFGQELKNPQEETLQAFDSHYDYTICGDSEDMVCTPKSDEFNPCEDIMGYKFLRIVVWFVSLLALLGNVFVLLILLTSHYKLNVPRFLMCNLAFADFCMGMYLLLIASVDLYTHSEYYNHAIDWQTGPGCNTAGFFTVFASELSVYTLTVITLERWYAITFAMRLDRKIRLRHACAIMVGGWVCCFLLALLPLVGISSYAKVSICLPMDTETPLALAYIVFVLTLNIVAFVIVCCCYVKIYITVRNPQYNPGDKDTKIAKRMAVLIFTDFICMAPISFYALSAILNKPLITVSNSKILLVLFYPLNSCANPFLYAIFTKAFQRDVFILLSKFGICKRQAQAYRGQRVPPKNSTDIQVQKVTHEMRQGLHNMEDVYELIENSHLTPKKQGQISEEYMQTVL
Luciferin 4-monooxygenase (Photinus pyralis), sequence (P08659 whole entry, looked up): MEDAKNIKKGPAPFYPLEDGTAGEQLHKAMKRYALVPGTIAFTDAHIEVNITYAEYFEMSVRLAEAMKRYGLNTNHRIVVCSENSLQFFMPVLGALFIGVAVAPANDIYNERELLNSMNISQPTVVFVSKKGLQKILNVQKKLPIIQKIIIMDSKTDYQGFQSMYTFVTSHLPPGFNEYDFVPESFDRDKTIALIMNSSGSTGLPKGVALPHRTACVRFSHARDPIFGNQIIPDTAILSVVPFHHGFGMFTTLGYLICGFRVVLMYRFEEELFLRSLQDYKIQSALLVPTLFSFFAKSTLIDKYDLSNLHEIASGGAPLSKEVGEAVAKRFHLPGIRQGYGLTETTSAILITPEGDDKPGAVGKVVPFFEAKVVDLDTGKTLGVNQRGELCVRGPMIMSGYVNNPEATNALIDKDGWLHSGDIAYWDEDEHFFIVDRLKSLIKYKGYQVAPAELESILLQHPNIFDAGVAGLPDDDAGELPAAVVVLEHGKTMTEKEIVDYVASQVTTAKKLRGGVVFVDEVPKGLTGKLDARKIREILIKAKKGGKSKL

Cc1ccc2ncccc2c1
not listed: [14] | [15] | [16]
inactive: all other assays above

COCCOC(=O)c1ccccc1C(=O)OCCOC
not listed: [10] | [11] | [12] | [15] | [16]
inactive: all other assays above

CC(=O)Oc1ccc(C)cc1
inactive: [1] | [2] | [3] | [4] | [5] | [6]

CCCCCCCCCCO
not listed: [8] | [9] | [11] | [12] | [15] | [16]
inactive: all other assays above

CC1(C)NC(=O)NC1=O
not listed: [7] | [10] | [15] | [16]
inactive: all other assays above

O=C(O)Cn1c(=O)n(Cc2ccc(Br)cc2F)c(=O)c2ccc(Cl)cc21
not listed: [10] | [15] | [16]
inactive: all other assays above

CC(=O)CCC=C(C)C
not listed: [8] | [9] | [15] | [16]
inactive: all other assays above

CC(O)CC(C)(C)O (stereo unspecified)
inactive: [1] | [2] | [3] | [4] | [5] | [6] | [7]

COC(=O)CCCC(=O)OC
not listed: [7] | [11] | [12] | [15] | [16]
inactive: all other assays above

CC(C)CC(=O)CC(C)CC(C)C (stereo unspecified)
not listed: [10] | [15] | [16]
inactive: all other assays above

N[C@H](Cc1c[nH]c2ccccc12)C(=O)O
not listed: [8] | [9] | [11] | [12] | [15] | [16]
inactive: all other assays above

O=c1[nH]cnc2[nH]ncc12
not listed: [11] | [12] | [13]
inactive: all other assays above

O=C(O)c1cc2ccccc2cc1O
active: [5] 35.3 µM and 31.7 µM | [9] 43.3 µM
not listed: [10] | [15] | [16]
inactive: all other assays above

NCCCCCCN
not listed: [8] | [9] | [15] | [16]
inactive: all other assays above

CCCCCCCCCCCCCCCC(=O)OC(C)C
not listed: [11] | [12] | [13] | [14] | [15] | [16]
inactive: all other assays above

Brc1ccc(Br)c(Br)c1
inactive: [1] | [2] | [3] | [4] | [14] | [5] | [6] | [10] | [13]

CC(=O)OCc1ccccc1
inactive: [1] | [2] | [3] | [4] | [14] | [5] | [6] | [10] | [13]

CCOCCOCCOCCO
not listed: [11] | [12] | [15] | [16]
inactive: all other assays above

Source: PubChem BioAssay (Tox21)
